Compound activity (PubChem BioAssay)
ADAM17 inh: inhibits human ADAM17 | inhibition, % at 6.95 µM | recombinant ADAM17, EDANS/DABCYL FRET peptide cleavage | AID 720648 | 0.83% of 370,000 active | P78536;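 active = inhibition above the mean of compounds lying between control limits plus 3 SD, set per campaign, cut at about 8.5% in these data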;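 also: 0% = DMSO-only wells as the low control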
NR3A LBD binder: modulates the human NR3A ligand-binding domain; Tm shift relative to glycine control, % at 25 µM; 2.5% of 340,000 active; NR3A LBD differential scanning fluorimetry, Tm shift; 0% = protein alone, 100% = glycine-bound protein;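 active = melting temperature shift of at least 10% of the positive control shift, at one fixed dose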
aDG glyco up: increases alpha dystroglycan glycosylation. Pro5-aDG cells, alpha-DG glycosylation AlphaScreen (IIH6); 0% Pro5, 100% B10-LARGE cell signal. activation, % at 10 µM. 0.22% of 360,000 active. AID 624168;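 active = activation of at least 8% versus controls, or a plate z-score of at least 8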;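 also: Pro5 are CHO cells carrying HIG-tagged alpha-DG that lacks glycosylation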
FAS-TE inh: inhibitors of human fatty acid synthase thioesterase domain; P49327; recombinant FAS-TE, OMFH fluorogenic substrate, fluorescence endpoint; inhibition, % at 15 µM; 0.67% of 360,000 active; AID 602261;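 active = compounds whose normalised, plate-corrected inhibition of enzyme fluorescence in the single-dose primary screen is 50% or more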;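 also: 0% = DMSO with enzyme and 100% = substrate without enzyme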
ADAM10 inh: inhibitors of human ADAM10; O14672; recombinant ADAM10, EDANS/DABCYL FRET peptide cleavage, 3 h; inhibition, % at 7 µM; 0.62% of 370,000 active;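 active = inhibition above a per-campaign cutoff equal to the mean of compounds falling between control-based bounds plus 3 SD, cut at about 20% in these data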;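 also: 0% = DMSO wells while the 100% control is not disclosed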
Target sequence (O14672 214-748 limits assumed): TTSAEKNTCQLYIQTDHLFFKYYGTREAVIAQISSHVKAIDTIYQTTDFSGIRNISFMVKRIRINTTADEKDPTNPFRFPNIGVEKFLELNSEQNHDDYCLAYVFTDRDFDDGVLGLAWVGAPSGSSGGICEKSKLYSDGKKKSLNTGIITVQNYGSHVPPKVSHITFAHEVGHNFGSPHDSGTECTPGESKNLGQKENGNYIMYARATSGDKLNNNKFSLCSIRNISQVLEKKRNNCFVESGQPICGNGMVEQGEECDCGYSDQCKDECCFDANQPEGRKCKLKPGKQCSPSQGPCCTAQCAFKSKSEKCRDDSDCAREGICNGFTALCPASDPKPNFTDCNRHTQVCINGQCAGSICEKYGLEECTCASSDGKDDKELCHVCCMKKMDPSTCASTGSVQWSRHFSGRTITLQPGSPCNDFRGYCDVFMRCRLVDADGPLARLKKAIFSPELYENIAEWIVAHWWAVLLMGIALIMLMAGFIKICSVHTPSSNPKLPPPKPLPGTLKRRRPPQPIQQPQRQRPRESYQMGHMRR
* marks the source's active call; other numbers are inactive results; . = no result shown. Shown are actives, neighbours in structure and some others; about 4% of the full set was active somewhere.

SMILES | ADAM17 inh | NR3A LBD binder | aDG glyco up | FAS-TE inh | ADAM10 inh
COc1ccc(NC(=O)c2ccc(-c3ccc([N+](=O)[O-])cc3)o2)cc1 | 3 | 25* | 0 | 28 | 5
Cc1ccsc1C(=O)OCC(=O)NCc1ccccc1 | -2 | 2 | 0 | -10 | 0
C/C(=C\C(=S)Nc1ccccc1)Nc1ccccc1 | 3 | 0 | 0 | -5 | 6
CCN(C(=O)COC(=O)CCS(=O)(=O)c1ccccc1)c1c(N)n(Cc2ccccc2)c(=O)[nH]c1=O | -5 | 17* | 0 | -7 | -15
CN(C(=O)COC(=O)c1ccccc1Nc1ccccc1)c1c(N)n(Cc2ccccc2)c(=O)[nH]c1=O | -19 | 24* | 0 | 9 | -76
Cc1cccc(OCCNC(=S)NC(=O)c2cncc(Br)c2)c1 | -2 | 10* | 0 | 15 | 2
Cc1ccc(S(=O)(=O)N/N=C\c2cn(-c3ccccc3)nc2-c2ccccc2)cc1 | 6 | 29* | 0 | 36 | 10
COc1ccc(-c2nc(CS(=O)(=O)CC(=O)NC3CCC(C)CC3)c(C)o2)cc1 (configuration not stated) | -2 | 0 | 0 | 4 | -2
COc1cccc(NC(=O)N2CCCC(C(=O)Nc3ccccc3OC)C2)c1 (configuration not stated) | -1 | 0 | 0 | -5 | 2
CCOC(CCn1c(SCc2cccc([N+](=O)[O-])c2)nc2ccccc2c1=O)OCC | -1 | 1 | 0 | 31 | -1
Nc1nc(SCC(=O)Nc2ccc([N+](=O)[O-])cc2)[nH]c(=O)c1NC(=O)c1ccc(Br)cc1 | 1 | 31* | 0 | 47 | 2
O=C(Nc1ccccc1Cl)N1CCN(c2ccc3nnc(-c4ccccc4)n3n2)CC1 | . | -11 | 0 | 4 | .
CNS(=O)(=O)c1cccc(C(=O)OCC(=O)N2c3ccccc3CC2C)c1 (configuration not stated) | -2 | 14* | 0 | -1 | 4
Cc1ccc(-n2c(SCC(=O)Nc3cccc4ccccc34)nnc2-c2ccccc2)cc1 | 2 | . | . | . | -2
Cc1cc(C)n2nc(C(=O)Nc3ccc(N4CCOCC4)cc3)nc2n1 | -4 | 1 | 0 | -5 | 0
CCOc1ccc(N(CC(=O)NC2CCCCC2C)S(=O)(=O)c2c(C)noc2C)cc1 (configuration not stated) | -6 | 1 | 0 | 3 | 3
COc1cccc(NC(=O)NCCC2=CCCCC2)c1 | 1 | 0 | 0 | 2 | 5
COc1ccc(-c2nn(-c3ccccc3)cc2C(=O)N(C)CC(=O)Nc2ccccc2Br)cc1 | 1 | -5 | 0 | 20 | 2
O=C(NCc1ccccc1)c1ccc(-c2ccc(F)c(F)c2)c2ccoc12 | 3 | . | 1 | 28 | 6
Cc1ccc(-c2nc3cc(NS(=O)(=O)c4ccc(C)cc4)ccc3o2)cc1 | -4 | 12* | 0 | 42 | -11
O=[N+]([O-])c1cccc(OCc2cn3cccnc3n2)c1 | 0 | -1 | 0 | 0 | -12
CC(=O)Nc1ccc(S(=O)(=O)N(C)CC(=O)OCC(=O)N2CCCC2=O)cc1 | -1 | 17* | 0 | -5 | -4
COc1ccc(CNC(=O)Cn2ccc(NC(=O)OCc3ccccc3)nc2=O)cc1 | 0 | -1 | 0 | -16 | -10
O=C(Nc1ccc2c(c1)oc1ccccc12)c1ccc2c(c1)OCO2 | -2 | 25* | 0 | -2 | -1
O=C(Nc1cc([N+](=O)[O-])ccc1O)c1cccc([N+](=O)[O-])c1 | -4 | -4 | 0 | 16 | 2
SMILES | ADAM17 inh | NR3A LBD binder | aDG glyco up | FAS-TE inh | ADAM10 inh
O=C(c1ccccc1F)N1CCN(c2ccccc2F)CC1 | -2 | 12* | 0 | -1 | 2
COc1ccc(C(=O)N/C(=C\c2ccc3c(c2)OCO3)C(=O)Nc2cccc(C(=O)O)c2)cc1 | -2 | 0 | 0 | 3 | -1
CCN(CC)S(=O)(=O)c1cc(C(=O)OCC(=O)Nc2cccc(Br)c2)ccc1F | 7 | 18* | 0 | 30 | 9
CCOC(=O)Nc1cccc(Nc2ccccc2)c1 | -2 | 27* | 0 | 5 | -2
COc1ccc(/C=C(/C(=O)Nc2ccccc2C(=O)N2CCCC2)c2ccccc2)cc1 | 4 | -2 | 0 | 16 | 12
CC(C)C[C@H](NC(=O)c1nc[nH]c1C(=O)N[C@@H](CC(C)C)C(=O)OC(C)(C)C)C(=O)OCc1ccccc1 | 2 | -31 | . | . | 6
O=C(Nc1cccc(Cl)c1Cl)c1cc(S(=O)(=O)NCCc2ccccc2)ccc1F | 1 | 18* | 0 | 8 | 14
